From PubChem BioAssay (EPA / NIEHS)
Active and inactive are the calls of the source. The calls were made as follows: active = hit-call score of the fitted dose curve at least 0.9, where 1 is the maximum; inactive = score below 0.9.

read-out: Broad substrate specificity ATP-binding cassette transporter ABCG2 (Homo sapiens) (UniProt Q9UNQ0); assay: LTEA_HepaRG_ABCG2: Life Technologies and Expression Analysis (LTEA) Assay for ABC Transporter (ABCG2) using HepaRG (AID 2283465); details: mRNA level, 48 h; actives raise or lower the signal
Description: LTEA_HepaRG is a cell based, multiplexed-readout assay that uses HepaRG, a human liver cell line, with measurements taken at 48 hours after chemical dosing on a 96-well plate.LTEA_HepaRG_ABCG2 is one of 102 assay component(s) measured in the LTEA HepaRG cell culture assay. It is a marker of Steatosis/NR mediated transport.Data from the assay component LTEA_HepaRG_ABCG2 was analyzed into 1 endpoint. This assay endpoint, LTEA_HepaRG_ABCG2, was analyzed with bidirectional fitting relative to DMSO as the negative control and baseline of activity. Using a type of inducible reporter, measures of mRNA induction for gain or loss-of-signal activity can be used to understand regulation of transcription factor activity. To generalize the intended target to other relatable targets, this assay endpoint is annotated to the transporter intended target family, where the subfamily is ABC transporter.
A total of 1060 chemcials from the ToxCast library were tested in eight-point concentration-response experiments. Cell culture and cytotoxicity assays were conducted at Thermo Fisher Scientific's Custom Services facility (Madison, WI). A single lot of human HepaRG cells (Thermo Fisher Scientific, Frederick, MD) was used for the cell culture experiments. 96-well format collagen type I coated plates of human HepaRG cells were prepared using established methods. Briefly, cryopreserved HepaRG cells were thawed, plated at a density of approximately 100,000 cells/well in HepaRG Thaw, Plate, and General Purpose media (HPRG770, Thermo Fisher Scientific), and incubated for 48 hours. 0.5% DMSO was selected as vehicle control to balance the requisite need of DMSO in HepaRG cultures to maintain differentiation (for example, baseline metabolism, proportions of hepatocytes vs. cholangiocytes), while enabling further hepatic receptor pathway activation (for example, PXR and CAR) in response to chemical exposure. 48 hours after plating, the culture medium was replaced with HepaRG Serum-Free Incudtion Media. Cells were exposed to each test chemical in duplicate and maintained in CO2 incubators for another 48 hours. Chemical plates were thawed to room temperature and 200x concentrations of treatment groups were prepared. 8-point conentration-reponse curves were made with the highest exposure at 100 uM, followed by half-log dilutions, all in 0.5% DMSO. Each test plate contained variouse controls, induction positive controls (1mM phenobarbital), cytotoxicity positive controls ([…] aflatoxin B1), vehicle controls (0.5% DMSO), and total lysis controls (0.5% DMSO). Cell morphology images were taken using an Essen IncuCyte FLR automated microscope, with six 96-well plates imaged in about 24 minutes. Images were captured and exported and JPEG files. Spent culture media was transfered to black-well plates for the LDH assay, and remaining media was sorted at -80 C for later use. Cells were treated with RLT buffer and frozen until shipped for gene expression analysis. Total RNA was isolated from the cell suspension in 75 uL of Buffer RLT (Qiagen, Germantown, MD 20874) by Quintiles/Expression Analysis (Durham, NC) using a custom isolation procedure. Total RNA from each plate well was transferred to a preamplification plate. Fluidigm's 96.96 Dynamic ArrayTM (Fluidigm, Amsterdam, the Netherlands) technology was used for gene expression analyses by quantitative reverse transcription polymerase chain reaction (qRT-PCR, performed by Quintiles/Expression Analysis, Durham, NC)89. Standard TaqManTM Assays (Applied Biosystems/ThermoFisher Scientific, Foster City, CA) were used to assess the expression of 93 genes selected based on their selectivity and sensitivity to important hepatic receptors known to be modulated by environmental chemicals; importance in human hepatocyte functionality; and hepatotoxicity. […]

Sequence of Broad substrate specificity ATP-binding cassette transporter ABCG2 (Homo sapiens) (Q9UNQ0 whole entry, looked up): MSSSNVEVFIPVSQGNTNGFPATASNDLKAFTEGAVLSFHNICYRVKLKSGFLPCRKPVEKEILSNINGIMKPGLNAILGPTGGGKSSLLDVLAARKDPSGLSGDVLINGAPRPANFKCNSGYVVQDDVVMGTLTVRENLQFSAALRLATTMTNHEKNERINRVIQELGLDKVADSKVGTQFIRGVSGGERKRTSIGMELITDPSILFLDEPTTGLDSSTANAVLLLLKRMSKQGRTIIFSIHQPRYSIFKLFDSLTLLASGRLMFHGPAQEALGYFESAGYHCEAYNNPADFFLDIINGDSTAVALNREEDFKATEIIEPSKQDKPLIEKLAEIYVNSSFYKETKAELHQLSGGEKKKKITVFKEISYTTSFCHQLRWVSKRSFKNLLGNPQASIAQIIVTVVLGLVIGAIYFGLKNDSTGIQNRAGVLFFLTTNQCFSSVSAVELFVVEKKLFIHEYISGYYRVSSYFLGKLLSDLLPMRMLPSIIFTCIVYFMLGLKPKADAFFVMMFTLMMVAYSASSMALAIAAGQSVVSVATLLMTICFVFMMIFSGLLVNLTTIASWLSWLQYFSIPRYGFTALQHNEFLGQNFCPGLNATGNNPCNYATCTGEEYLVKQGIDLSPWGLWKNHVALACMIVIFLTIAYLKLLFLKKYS

| Compound | outcome | AC50 |
| --- | --- | --- |
| COC(=O)CCCC(=O)OC | inactive | – |
| CC(C)(C)c1ccccc1 | inactive | – |
| Cc1occc(=O)c1O | inactive | – |
| CCCCC(CC)CO (stereo not given) | inactive | – |
| CC(C)(O)c1ccc(CNC(=O)c2cccnc2Oc2ccc(F)cc2)cc1 | inactive | – |
| CCCCc1nc2cccnc2n1Cc1ccc(-c2ccccc2-c2nnn[nH]2)cc1 | – | 27.1 µM (active) |
| C/C=C/C=C/C(=O)O | inactive | – |
| Cc1cc(Cc2ccc(N)c(C)c2)ccc1N | inactive | – |
| CC(=O)OCC(COC(C)=O)OC(C)=O | inactive | – |
| Oc1ccc(O)cc1 | inactive | – |
| COc1ccc(C(=O)Nc2nc3ccccc3c(NCc3ccccc3)c2C#N)cc1 | – | 17.4 µM (active) |
| O=C(NS(=O)(=O)/C=C/c1cccs1)c1ccc(F)cc1Br | – | 9.27 µM (active) |
| CC(N)=O | inactive | – |
| O=C1c2c(O)cccc2Cc2cccc(O)c21 | inactive | – |
| CN(C)C(=O)NC1(c2ccccc2)CCN(CCC[C@]2(c3ccc(Cl)c(Cl)c3)CCCN(C(=O)c3ccccc3)C2)CC1 | inactive | – |
| CCCCOC(=O)CCCCC(=O)OCCCC | inactive | – |
| CCCCCCCC(=O)OC | inactive | – |
| NC(=Nc1ccccc1)Nc1ccccc1 | inactive | – |
| C/C=C/c1ccc(OC)cc1 | inactive | – |
| O=C1O[C@H]([C@H](O)CO)C(O)=C1O | inactive | – |

| Compound | outcome | AC50 |
| --- | --- | --- |
| Nc1nc(=S)c2[nH]cnc2[nH]1 | – | 8.31 µM (active) |
| Nc1nc(Cl)nc2c1ncn2[C@H]1C[C@H](O)[C@@H](CO)O1 | inactive | – |
| NCCOCCOCCN | – | 12.1 µM (active) |
| CCC(C)N(C)C(=O)c1cc2ccccc2c(-c2ccccc2Cl)n1 (stereo not given) | – | 4.44 µM (active) |
| CCc1cc(C2=C(C(=O)O)N(c3ccccc3C(F)(F)F)S(=O)(=O)c3ccccc32)cc2c1OCO2 | – | 23.7 µM (active) |
| Cc1cc(SC2=C(O)C[C@@](CCc3ccc(N)cc3)(C(C)C)OC2=O)c(C(C)(C)C)cc1CO | inactive | – |
| CC1(C)C(=O)NC(=O)N1CO | inactive | – |
| C#CC(O)C(CC)CCCC (stereo not given) | inactive | – |
| CC(C)c1cccc(C(C)C)c1 | inactive | – |
| O=C(O)CN(CC(=O)O)CC(=O)O | inactive | – |
| N[C@@H](Cc1c[nH]c2ccccc12)C(=O)O | inactive | – |
| CCCCC(CC)COP(=O)(OCC(CC)CCCC)OCC(CC)CCCC (stereo not given) | inactive | – |
| CC(=O)S[C@H](C(=O)N[C@H]1Cc2ccccc2[C@H]2CCC[C@@H](C(=O)O)N2C1=O)C(C)C | inactive | – |
| CCc1nc(N)nc(N)c1-c1ccc(Cl)cc1 | inactive | – |
| CCCCC(CC)COC(=O)CCCCCCCC(=O)OCC(CC)CCCC (stereo not given) | inactive | – |
| CC(=O)[C@@]1(O)CC[C@H]2[C@@H]3CCC4=CC(=O)CC[C@]4(C)[C@H]3CC[C@@]21C | inactive | – |
| CC(C)COC(=O)CCCCC(=O)OCC(C)C | inactive | – |
| O=C(Oc1ccccc1)c1cccc(C(=O)Oc2ccccc2)c1 | inactive | – |
| CC(=O)CC(c1ccccc1)c1c(O)c2ccccc2oc1=O (stereo not given) | inactive | – |
| NC=O | inactive | – |
